# Assay results reported in paper PMC7862700, “An all-to-all approach to the identification of sequence-specific readers for epigenetic DNA modifications on cytosine”.
# Assays:
# Assay in all cases: DAPPL (digital affinity profiling via proximity ligation, sequencing); 10 mM Tris-HCl pH 7.5, 50 mM NaCl, 1 mM DTT, 4% glycerol, room temperature, 30 min; GST-TFs on glutathione beads, 16-mer random dsDNA library, 0.1% formaldehyde crosslink after washing; high values mean tight binding
# FLI1 = molecular target: T1, FLI1 (Homo sapiens, UniProt Q01543 1-452); details: protein: recombinant; tags: N-terminal GST; dsDNA, one strand shown
# T1 sequence: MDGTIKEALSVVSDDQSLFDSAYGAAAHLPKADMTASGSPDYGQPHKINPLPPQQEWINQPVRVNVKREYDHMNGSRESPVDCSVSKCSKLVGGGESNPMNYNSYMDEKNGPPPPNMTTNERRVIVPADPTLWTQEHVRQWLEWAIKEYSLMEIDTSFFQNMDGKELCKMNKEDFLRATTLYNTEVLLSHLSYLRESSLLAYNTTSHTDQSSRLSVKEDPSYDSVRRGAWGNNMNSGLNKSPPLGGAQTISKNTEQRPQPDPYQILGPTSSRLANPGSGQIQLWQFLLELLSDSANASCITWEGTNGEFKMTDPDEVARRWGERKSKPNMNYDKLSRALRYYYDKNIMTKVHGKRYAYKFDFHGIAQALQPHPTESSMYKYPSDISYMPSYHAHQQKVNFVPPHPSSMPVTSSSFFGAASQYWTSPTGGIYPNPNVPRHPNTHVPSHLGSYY
# Method in brief: (§1)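 GST fusions of human transcription factors were expressed in yeast and captured with glutathione beads. Once given DNA barcodes and pooled alongside a tag-only sample, they were incubated for 30 min at room temperature with 200 nmole of a random double-stranded 16-mer DNA library in Tris/NaCl/DTT/glycerol buffer, then washed, crosslinked (0.1% formaldehyde), proximity-ligated, PCR-amplified and sequenced on an Illumina NextSeq500. The binding signal of each hexamer is its read frequency for a factor divided by its frequency for the tag-only sample.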
# ELK1 = molecular target: T2, ELK1 (Homo sapiens, UniProt P19419 1-428); details: protein: recombinant; tags: N-terminal GST; dsDNA, one strand shown
# T2 sequence: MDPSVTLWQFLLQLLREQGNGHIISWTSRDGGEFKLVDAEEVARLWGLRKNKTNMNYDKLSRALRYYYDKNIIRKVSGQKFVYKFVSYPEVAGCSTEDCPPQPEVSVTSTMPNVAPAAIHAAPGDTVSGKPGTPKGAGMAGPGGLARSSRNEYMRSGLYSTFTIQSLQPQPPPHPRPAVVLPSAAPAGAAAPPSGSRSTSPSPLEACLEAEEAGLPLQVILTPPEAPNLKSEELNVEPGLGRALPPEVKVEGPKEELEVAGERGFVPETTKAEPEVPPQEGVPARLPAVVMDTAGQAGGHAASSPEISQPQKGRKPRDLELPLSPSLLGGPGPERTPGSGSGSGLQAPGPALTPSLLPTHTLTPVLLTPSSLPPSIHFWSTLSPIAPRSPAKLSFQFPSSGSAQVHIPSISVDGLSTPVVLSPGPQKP
# Method in brief: as §1
# GABPA = molecular target: T3, GABPA (Homo sapiens, UniProt Q06546 1-454); details: protein: recombinant; tags: N-terminal GST; dsDNA, one strand shown
# T3 sequence: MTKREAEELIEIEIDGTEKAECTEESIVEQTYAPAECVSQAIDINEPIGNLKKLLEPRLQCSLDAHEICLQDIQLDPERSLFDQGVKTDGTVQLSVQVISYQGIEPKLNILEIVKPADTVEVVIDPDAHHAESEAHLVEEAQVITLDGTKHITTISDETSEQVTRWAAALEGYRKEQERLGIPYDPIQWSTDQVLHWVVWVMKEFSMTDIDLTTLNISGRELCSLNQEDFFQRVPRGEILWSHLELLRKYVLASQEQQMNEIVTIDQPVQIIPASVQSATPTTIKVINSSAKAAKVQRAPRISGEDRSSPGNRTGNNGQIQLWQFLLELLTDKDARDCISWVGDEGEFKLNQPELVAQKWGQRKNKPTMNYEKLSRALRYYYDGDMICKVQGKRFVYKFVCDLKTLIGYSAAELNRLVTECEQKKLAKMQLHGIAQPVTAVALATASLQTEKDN
# Method in brief: as §1
# ERG = molecular target: T4, ERG (Homo sapiens, UniProt P11308 1-479); details: protein: recombinant; tags: N-terminal GST; dsDNA, one strand shown
# T4 sequence: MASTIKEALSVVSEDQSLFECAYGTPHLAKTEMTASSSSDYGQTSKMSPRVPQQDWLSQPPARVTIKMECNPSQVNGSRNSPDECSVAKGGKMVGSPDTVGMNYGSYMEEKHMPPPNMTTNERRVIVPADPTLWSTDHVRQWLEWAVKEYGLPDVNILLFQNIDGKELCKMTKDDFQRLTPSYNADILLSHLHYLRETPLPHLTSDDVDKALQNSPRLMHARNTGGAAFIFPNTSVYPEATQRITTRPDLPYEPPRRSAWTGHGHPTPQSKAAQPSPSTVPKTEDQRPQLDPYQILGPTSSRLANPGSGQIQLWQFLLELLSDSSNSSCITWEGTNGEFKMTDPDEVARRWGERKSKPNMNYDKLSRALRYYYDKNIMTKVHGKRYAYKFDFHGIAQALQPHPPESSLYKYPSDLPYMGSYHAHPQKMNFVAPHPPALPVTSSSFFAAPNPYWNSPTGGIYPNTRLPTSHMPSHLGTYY
# Method in brief: as §1
# ELF1 = ELF1 (Homo sapiens, UniProt P32519 1-619); details: protein: recombinant; tags: N-terminal GST; dsDNA, one strand shown
# Method in brief: as §1
# EHF = molecular target: T5, EHF (Homo sapiens, UniProt Q9NZC4 1-300); details: protein: recombinant; tags: N-terminal GST; dsDNA, one strand shown
# T5 sequence: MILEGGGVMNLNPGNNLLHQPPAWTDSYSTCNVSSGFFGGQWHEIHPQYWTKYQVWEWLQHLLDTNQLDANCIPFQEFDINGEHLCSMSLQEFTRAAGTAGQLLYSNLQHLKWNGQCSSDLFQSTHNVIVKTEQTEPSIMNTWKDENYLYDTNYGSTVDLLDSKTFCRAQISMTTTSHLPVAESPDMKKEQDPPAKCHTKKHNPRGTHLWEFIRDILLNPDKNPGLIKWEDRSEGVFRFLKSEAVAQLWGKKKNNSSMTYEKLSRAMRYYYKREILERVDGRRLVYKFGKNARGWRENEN
# Method in brief: as §1
# SPI1 = SPI1 (Homo sapiens, UniProt P17947 1-270); details: protein: recombinant; tags: N-terminal GST; dsDNA, one strand shown
# Method in brief: as §1
# SPIB = SPIB (Homo sapiens, UniProt Q01892 1-262); details: protein: recombinant; tags: N-terminal GST; dsDNA, one strand shown
# Method in brief: as §1
# ELK3 = molecular target: T6, ELK3 (Homo sapiens, UniProt P41970 1-407); details: protein: recombinant; tags: N-terminal GST; dsDNA, one strand shown
# T6 sequence: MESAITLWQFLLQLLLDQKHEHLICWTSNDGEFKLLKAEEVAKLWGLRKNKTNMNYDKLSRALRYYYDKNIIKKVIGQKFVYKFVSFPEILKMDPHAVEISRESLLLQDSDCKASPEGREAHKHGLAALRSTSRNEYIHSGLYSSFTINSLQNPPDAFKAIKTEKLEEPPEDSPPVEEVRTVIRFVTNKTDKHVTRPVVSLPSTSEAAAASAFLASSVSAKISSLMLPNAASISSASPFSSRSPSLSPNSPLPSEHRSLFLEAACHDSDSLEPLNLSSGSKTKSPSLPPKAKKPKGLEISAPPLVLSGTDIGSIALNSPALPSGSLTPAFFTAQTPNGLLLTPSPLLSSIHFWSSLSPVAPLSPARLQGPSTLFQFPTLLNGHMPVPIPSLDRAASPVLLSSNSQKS
# Method in brief: as §1
# FEV = molecular target: T7, FEV (Homo sapiens, UniProt Q99581 1-238); details: protein: recombinant; tags: N-terminal GST; dsDNA, one strand shown
# T7 sequence: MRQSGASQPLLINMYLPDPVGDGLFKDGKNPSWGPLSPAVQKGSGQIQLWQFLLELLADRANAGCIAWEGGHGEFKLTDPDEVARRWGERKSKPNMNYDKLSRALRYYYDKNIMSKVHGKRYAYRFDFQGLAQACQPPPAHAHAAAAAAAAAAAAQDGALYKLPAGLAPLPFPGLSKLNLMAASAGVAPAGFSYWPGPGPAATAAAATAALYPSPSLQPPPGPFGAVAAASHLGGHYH
# Method in brief: as §1
# ETV5 = ETV5 (Homo sapiens, UniProt P41161 1-510); details: protein: recombinant; tags: N-terminal GST; dsDNA, one strand shown
# Method in brief: as §1
# HSF1 = HSF1 (Homo sapiens, UniProt Q00613 1-529); details: protein: recombinant; tags: N-terminal GST; chain copies: 3; dsDNA, one strand shown
# Method in brief: as §1
# SPIC = molecular target: T8, SPIC (Homo sapiens, UniProt Q8N5J4 1-248); details: protein: recombinant; tags: N-terminal GST; dsDNA, one strand shown
# T8 sequence: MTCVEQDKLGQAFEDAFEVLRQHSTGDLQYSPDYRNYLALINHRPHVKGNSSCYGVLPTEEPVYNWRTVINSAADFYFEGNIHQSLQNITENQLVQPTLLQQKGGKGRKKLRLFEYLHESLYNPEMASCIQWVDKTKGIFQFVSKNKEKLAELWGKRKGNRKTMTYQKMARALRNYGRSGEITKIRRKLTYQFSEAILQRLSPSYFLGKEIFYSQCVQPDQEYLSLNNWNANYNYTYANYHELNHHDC
# Method in brief: as §1
# ELF4 = ELF4 (Homo sapiens, UniProt Q99607 1-663); details: protein: recombinant; tags: N-terminal GST; dsDNA, one strand shown
# Method in brief: as §1
# ELK4 = molecular target: T9, ELK4 (Homo sapiens, UniProt P28324-2 1-405); details: protein: recombinant; tags: N-terminal GST; dsDNA, one strand shown
# T9 sequence: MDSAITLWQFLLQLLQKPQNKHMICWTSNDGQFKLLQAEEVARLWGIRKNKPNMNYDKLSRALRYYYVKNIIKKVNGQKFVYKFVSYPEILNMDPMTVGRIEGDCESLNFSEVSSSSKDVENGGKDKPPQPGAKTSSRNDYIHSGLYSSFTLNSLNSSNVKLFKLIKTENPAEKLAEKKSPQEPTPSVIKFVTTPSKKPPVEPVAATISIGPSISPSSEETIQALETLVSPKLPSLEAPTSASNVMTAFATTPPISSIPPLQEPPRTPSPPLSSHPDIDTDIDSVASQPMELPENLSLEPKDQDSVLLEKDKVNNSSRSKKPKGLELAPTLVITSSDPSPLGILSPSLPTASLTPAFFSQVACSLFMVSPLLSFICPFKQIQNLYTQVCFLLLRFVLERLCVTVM
# Method in brief: as §1
# ETV2 = molecular target: T10, ETV2 (Homo sapiens, UniProt O00321 1-342); details: protein: recombinant; tags: N-terminal GST; dsDNA, one strand shown
# T10 sequence: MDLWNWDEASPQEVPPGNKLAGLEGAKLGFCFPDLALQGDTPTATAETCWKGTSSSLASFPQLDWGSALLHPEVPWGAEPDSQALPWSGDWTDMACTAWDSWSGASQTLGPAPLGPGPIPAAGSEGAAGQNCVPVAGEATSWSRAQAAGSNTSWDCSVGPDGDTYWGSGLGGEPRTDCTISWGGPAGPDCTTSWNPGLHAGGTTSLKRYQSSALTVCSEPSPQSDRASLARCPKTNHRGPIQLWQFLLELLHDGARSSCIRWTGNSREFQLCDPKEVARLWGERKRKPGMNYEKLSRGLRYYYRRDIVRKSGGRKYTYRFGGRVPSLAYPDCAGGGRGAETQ
# Method in brief: as §1
# ELF3 = molecular target: T11, ELF3 (Homo sapiens, UniProt P78545 1-371); details: protein: recombinant; tags: N-terminal GST; dsDNA, one strand shown
# T11 sequence: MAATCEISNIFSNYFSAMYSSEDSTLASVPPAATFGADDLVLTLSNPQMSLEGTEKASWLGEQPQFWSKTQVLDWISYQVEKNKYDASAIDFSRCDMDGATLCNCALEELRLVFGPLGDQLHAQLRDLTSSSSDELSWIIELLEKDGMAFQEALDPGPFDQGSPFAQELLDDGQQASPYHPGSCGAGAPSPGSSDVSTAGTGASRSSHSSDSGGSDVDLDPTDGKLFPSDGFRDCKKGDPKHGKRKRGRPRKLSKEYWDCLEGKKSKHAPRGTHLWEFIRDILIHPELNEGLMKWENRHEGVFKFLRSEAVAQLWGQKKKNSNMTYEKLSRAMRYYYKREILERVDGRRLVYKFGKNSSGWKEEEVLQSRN
# Method in brief: as §1
# CRX = CRX (Homo sapiens, UniProt O43186 1-299); details: protein: recombinant; tags: N-terminal GST; dsDNA, one strand shown
# Method in brief: as §1
# ETV1 = ETV1 (Homo sapiens, UniProt P50549 1-477); details: protein: recombinant; tags: N-terminal GST; dsDNA, one strand shown
# Method in brief: as §1
# Chain of ELF1 (P32519 whole entry): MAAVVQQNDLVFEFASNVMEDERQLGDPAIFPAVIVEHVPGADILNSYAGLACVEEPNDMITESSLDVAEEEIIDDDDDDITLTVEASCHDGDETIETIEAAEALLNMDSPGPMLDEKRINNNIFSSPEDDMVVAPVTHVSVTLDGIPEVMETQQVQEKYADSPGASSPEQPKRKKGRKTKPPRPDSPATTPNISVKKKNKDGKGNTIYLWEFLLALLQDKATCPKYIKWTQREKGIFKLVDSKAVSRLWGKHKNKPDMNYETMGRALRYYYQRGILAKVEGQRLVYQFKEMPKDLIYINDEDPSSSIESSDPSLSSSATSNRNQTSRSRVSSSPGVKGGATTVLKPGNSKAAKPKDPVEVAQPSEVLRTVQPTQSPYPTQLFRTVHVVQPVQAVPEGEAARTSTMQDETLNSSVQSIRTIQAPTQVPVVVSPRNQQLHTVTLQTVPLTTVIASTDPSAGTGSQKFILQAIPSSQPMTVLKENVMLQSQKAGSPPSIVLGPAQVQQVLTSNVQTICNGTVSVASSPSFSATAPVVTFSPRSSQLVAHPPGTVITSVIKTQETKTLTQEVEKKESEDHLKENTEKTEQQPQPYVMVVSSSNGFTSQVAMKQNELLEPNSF
# Chain of CRX (O43186 whole entry): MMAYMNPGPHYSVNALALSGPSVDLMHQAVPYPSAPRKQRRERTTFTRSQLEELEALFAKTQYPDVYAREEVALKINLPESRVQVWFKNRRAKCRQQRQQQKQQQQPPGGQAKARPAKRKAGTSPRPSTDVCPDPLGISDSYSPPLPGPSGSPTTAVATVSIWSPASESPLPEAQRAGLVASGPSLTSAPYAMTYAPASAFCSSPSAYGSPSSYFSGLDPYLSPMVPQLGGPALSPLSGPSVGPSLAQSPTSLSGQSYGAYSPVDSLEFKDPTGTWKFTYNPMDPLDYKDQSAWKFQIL
# Chain of ETV5 (P41161 whole entry): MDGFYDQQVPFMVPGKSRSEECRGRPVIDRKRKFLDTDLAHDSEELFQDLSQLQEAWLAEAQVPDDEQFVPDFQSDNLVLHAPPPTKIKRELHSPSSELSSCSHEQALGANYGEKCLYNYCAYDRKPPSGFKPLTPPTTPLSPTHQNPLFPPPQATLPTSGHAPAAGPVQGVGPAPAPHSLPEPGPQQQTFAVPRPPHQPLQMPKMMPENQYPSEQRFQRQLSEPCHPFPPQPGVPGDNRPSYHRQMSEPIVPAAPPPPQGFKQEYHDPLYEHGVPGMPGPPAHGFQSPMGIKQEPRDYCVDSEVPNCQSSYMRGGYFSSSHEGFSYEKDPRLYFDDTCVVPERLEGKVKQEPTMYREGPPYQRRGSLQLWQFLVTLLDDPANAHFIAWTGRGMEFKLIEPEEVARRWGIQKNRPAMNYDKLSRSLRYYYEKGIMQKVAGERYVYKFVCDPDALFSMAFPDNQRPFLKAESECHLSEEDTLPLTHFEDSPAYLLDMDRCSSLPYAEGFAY
# Chain of SPIB (Q01892 whole entry): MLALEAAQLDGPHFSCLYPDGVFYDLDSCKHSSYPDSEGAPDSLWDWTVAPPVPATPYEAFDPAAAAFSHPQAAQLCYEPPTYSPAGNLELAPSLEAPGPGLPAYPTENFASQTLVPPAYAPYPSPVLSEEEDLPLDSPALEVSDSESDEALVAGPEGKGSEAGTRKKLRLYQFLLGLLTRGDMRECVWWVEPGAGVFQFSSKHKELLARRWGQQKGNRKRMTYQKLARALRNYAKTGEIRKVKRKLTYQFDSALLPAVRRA
# Chain of ELF4 (Q99607 whole entry): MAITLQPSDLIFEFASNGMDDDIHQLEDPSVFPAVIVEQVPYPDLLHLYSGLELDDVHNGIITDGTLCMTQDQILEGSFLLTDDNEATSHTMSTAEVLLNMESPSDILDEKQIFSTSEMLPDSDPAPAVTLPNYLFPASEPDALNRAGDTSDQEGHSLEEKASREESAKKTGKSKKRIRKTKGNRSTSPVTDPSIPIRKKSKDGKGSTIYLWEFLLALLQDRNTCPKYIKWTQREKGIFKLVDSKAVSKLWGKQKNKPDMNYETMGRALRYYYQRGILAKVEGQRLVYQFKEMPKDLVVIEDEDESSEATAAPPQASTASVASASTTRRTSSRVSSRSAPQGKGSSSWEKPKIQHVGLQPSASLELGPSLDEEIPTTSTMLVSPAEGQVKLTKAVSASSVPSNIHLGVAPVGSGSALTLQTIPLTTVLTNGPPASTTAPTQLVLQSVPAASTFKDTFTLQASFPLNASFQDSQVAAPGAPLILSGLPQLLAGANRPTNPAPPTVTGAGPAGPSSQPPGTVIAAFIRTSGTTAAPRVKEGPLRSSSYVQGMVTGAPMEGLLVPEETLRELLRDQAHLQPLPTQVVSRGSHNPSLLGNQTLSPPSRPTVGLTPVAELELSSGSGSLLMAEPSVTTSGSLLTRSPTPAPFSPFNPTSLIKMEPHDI
# Chain of HSF1 (Q00613 whole entry): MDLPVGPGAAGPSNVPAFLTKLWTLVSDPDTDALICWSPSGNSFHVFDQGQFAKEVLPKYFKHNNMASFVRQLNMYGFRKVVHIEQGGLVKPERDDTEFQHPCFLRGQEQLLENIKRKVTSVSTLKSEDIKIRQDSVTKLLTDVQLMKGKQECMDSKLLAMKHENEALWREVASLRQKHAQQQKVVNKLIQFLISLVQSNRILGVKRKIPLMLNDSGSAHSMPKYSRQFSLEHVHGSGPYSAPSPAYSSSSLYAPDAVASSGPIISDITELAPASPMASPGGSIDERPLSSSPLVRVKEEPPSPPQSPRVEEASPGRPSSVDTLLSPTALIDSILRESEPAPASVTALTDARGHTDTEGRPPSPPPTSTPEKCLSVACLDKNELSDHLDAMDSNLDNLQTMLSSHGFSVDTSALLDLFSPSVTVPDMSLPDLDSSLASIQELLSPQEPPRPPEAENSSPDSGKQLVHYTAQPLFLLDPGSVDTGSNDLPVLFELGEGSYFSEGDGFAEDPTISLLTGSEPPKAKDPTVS
# Chain of ETV1 (P50549 whole entry): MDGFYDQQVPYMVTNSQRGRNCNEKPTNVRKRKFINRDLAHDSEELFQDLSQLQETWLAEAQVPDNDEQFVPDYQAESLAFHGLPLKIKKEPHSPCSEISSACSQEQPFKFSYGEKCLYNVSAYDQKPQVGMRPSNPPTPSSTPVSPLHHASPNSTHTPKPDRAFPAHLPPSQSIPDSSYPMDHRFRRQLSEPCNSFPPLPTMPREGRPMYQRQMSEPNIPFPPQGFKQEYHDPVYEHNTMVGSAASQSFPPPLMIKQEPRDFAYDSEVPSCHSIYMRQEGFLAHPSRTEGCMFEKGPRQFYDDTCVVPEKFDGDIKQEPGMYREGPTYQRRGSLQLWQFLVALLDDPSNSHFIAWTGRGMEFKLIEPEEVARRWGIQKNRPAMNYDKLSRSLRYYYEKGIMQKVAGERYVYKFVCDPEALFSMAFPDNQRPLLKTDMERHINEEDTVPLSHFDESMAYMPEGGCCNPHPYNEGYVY
sequence,measurement,setting,value
ATGGCT,binding signal,FLI1,"1.17 fold enrichment (6-mer frequency, TF over GST control)"
same,binding signal,ELK1,"1.34 fold enrichment (6-mer frequency, TF over GST control)"
same,binding signal,GABPA,"1.29 fold enrichment (6-mer frequency, TF over GST control)"
same,binding signal,ERG,"1.37 fold enrichment (6-mer frequency, TF over GST control)"
same,binding signal,ELF1,"1.37 fold enrichment (6-mer frequency, TF over GST control)"
same,binding signal,EHF,"1.4 fold enrichment (6-mer frequency, TF over GST control)"
same,binding signal,SPI1,"1.28 fold enrichment (6-mer frequency, TF over GST control)"
same,binding signal,SPIB,"1.37 fold enrichment (6-mer frequency, TF over GST control)"
same,binding signal,ELK3,"1.28 fold enrichment (6-mer frequency, TF over GST control)"
same,binding signal,FEV,"1.33 fold enrichment (6-mer frequency, TF over GST control)"
same,binding signal,ETV5,"1.29 fold enrichment (6-mer frequency, TF over GST control)"
same,binding signal,HSF1,"1.32 fold enrichment (6-mer frequency, TF over GST control)"
same,binding signal,SPIC,"1.42 fold enrichment (6-mer frequency, TF over GST control)"
same,binding signal,ELF4,"1.32 fold enrichment (6-mer frequency, TF over GST control)"
same,binding signal,ELK4,"1.34 fold enrichment (6-mer frequency, TF over GST control)"
same,binding signal,ETV2,"1.41 fold enrichment (6-mer frequency, TF over GST control)"
same,binding signal,ELF3,"1.33 fold enrichment (6-mer frequency, TF over GST control)"
same,binding signal,CRX,"1.48 fold enrichment (6-mer frequency, TF over GST control)"
same,binding signal,ETV1,"1.29 fold enrichment (6-mer frequency, TF over GST control)"
